# Screening data deposited in PubChem BioAssay by National Center for Advancing Translational Sciences (NCATS).
# VACV Venus inh: inhibitors of vaccinia virus (Venus reporter); Vaccinia virus Venus reporter expression, fluorescence; Potency, µM (series often up to 36.5 µM), without a hit: at the highest dose activity change, negative = inhibition, hits mostly inhibitors; hit rate 0.46% among 330,000; AID 720580; calls by dose curve; tested in A549 cells; note: potency is the fitted concentration of half-maximal effect; nearly all actives have a fitted effect of over 30% in size
# HCMV antiviral: inhibitors of human cytomegalovirus; HFF cells, HCMV-luciferase reporter, 72 h; stronger effect = lower value; activity change, negative = inhibition, % at 57.5 µM; hit rate 4.5% among 410,000; AID 1259415; in the data active = activity change below about -60%; inconclusive = no clear call, values can overlap the other calls; inactive = above about -39%
#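 Cell-based, HFFs, 1000 cells/well, 16 h 37C; cpds in DMSO + HCMV-luc, MOI 1 PFU/cell; 72 h 37C; OneGlo luminescence after 5 min RT; norm. to buffer vs Salinomycin 10uM.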
# Lassa entry inh: Lassa virus entry inhibition; Lassa virus pseudotype entry inhibition, cell reporter; Potency, µM (doses to about 37.9 µM), without a hit: top-dose activity change, negative = inhibition, hits mostly inhibitors; hit rate 1.2% among 300,000; AID 540256; calls by dose curve; tested in HEK293 cells; note: potency is the fitted concentration of half-maximal effect; nearly all actives have a fitted effect of over 50% in size
# Vaccinia mCherry: inhibitors of vaccinia virus infection (mCherry reporter signal); Vaccinia virus mCherry reporter infection, fluorescence; hit rate 0.63% among 310,000; Potency, µM (highest dose often 36.5 µM), inactives show at the highest dose activity change, negative = inhibition, hits mostly inhibitors; calls by dose curve; tested in A549 cells; note: potency is the fitted concentration of half-maximal effect; nearly all actives have a fitted effect of over 35% in size
# FMDV antiviral: antivirals against foot and mouth disease virus; AID 1159524; Potency, µM (highest dose often 57.9 µM), for inactives: top-dose activity change, negative = inhibition, hits mostly inhibitors; hit rate 1.2% among 410,000; FMDV antiviral cell-based qHTS; calls by dose curve; tested in HEK293T cells; note: read-out not given here; potency is the fitted concentration of half-maximal effect; nearly all actives have a fitted effect of over 45% in size
# Marburg entry inh: Marburg virus entry inhibition; Marburg virus pseudotyped entry inhibition, cell reporter; Potency, µM (highest dose often 37.8 µM), for inactives: at the top dose activity change, negative = inhibition, hits mostly inhibitors; hit rate 1.8% among 300,000; calls by dose curve; tested in HEK293 cells; note: potency is the fitted concentration of half-maximal effect
# An asterisk follows results filed as active; i = inactive; u = inconclusive; x = no result shown; ! = not active in a repeat; [ ] = another dose, or the depositor's remark. An excerpt weighted towards active compounds, which were near 6.5% of everything screened. % is set by controls: 0 for no effect and ±100 for the full control effect.
SMILES,VACV Venus inh,HCMV antiviral,Lassa entry inh,Vaccinia mCherry,FMDV antiviral,Marburg entry inh
COc1ccc(OC)c(C(=O)CC2OC(=O)c3ccccc32)c1 (stereo unspecified),x,-90*,-4%,x,14µM*,u
Cc1cc(SC#N)cc(C)c1NC(=O)CCl,-9%,-83*,-11%,-15%,-5%,-22%
CCN1CCN(c2ccc(Nc3ccnc4ccccc34)cc2)CC1,x,u,x,x,0%,x
COc1cc2c(c(OC)c1OC)-c1c(cc(OC)c(OC)c1OC)C[C@H](C)[C@H](C)C2,-17%,-63*,x,u,-17%,x
Cc1ccc(N(CC(=O)NC2CCCCC2)C(=O)c2ccc(C)s2)cc1,-3%,-63*,13%,-5%,x,u
COc1ccc(N/N=C/c2c(C(=O)O)ccc3ccccc23)cc1,x,-100*,x,x,5%,x
O=C(Nc1ccccc1O)c1c(O)c2c([nH]c1=O)CCCC2,u,93,u,18µM*,-16%,u
Cc1cccc(Nc2nc(NCc3ccco3)c3ccccc3n2)c1,13µM*,-95*,5.8µM*,u,28µM*,u
CC(C)C(=O)Nc1nc2cc3c(cc2s1)OCCO3,-16%,-9,4.5µM*,i,-34%,u
CCOc1ccc2nc(Nc3nc(CSc4nnnn4-c4ccccc4)cc(=O)[nH]3)nc(C)c2c1,x,-28,u,x,-7%,u
CC(C)c1ccc2[nH]c(O)c(N=NC(=O)c3cccc(S(=O)(=O)Nc4ccccc4Cl)c3)c2c1,-6%,-26,2%,0%,3%,u
Oc1ccccc1Nc1nc(NCc2ccco2)c2ccccc2n1,x,0,x,x,u,x
Cc1ccc(Cl)cc1NC(=O)Cn1nnc2sc3c(c2c1=O)CCC(C(C)(C)C)C3 (stereo unspecified),-2%,-30,-23%[46.1 µM],9%,-18%,u
C=CCN1C(=O)C(CC(=O)Nc2ccc(OCCC)cc2)N(CCCN2CCN(Cc3ccccc3)CC2)C1=S (stereo unspecified),11µM*,1,u,u,u,u
CC(=O)NC(Cc1ccc(O)cc1)C(=O)O (stereo unspecified),x,12,x,x,x,x
Oc1ccc(CN2CCN(c3ccccc3)CC2)c2cccnc12,-22%,x,u,-27%,-21%,u
COc1cc2c(cc1OC)C(c1ccccc1)N(C(=O)c1ccccc1F)CC2 (stereo unspecified),x,3,x,x,-15%,x
CCC(c1nnnn1CCc1ccccc1)N(Cc1ccco1)Cc1cc2cc(C)cc(C)c2[nH]c1=O (stereo unspecified),-21%,-71*,u,x,u,u
Cc1nc(Nc2ccc3c(c2)OCO3)c2oc3ccccc3c2n1,x,14,3%,x,23%,39%
Cc1nn(CCC(=O)NCc2ccc(N(C)C)cc2)c(=O)c2nn(-c3ccccc3)c(C)c12,-6%,-63*!,4%[46.1 µM],-12%,-17%,x
CN(C)S(=O)(=O)c1cccc(NC(=O)c2cc(-c3cccs3)nn2-c2cccc(Cl)c2)c1,-28%,-106*,u,-19%,-14%,u
CCCCNc1nc(-c2ccccc2)c(C(=O)OCC)cc1C#N,-29%,-3,11µM*,x,-15%,u
CCn1c(SCC(=O)Nc2cccc(Cl)c2)nnc1-c1nonc1NC(C)=O,-11%,-10,3%[46.1 µM],-5%,-9%,0%[46.1 µM]
CC(=O)N1CCCc2cc(S(=O)(=O)N3CCCC(C(=O)N4CCN(c5ccccc5F)CC4)C3)ccc21 (stereo unspecified),-29%,u,u,u,16µM*,x
CCOC(=O)C1CCCN(C(=O)Cn2ncc3c(C)n(Cc4ccc(Cl)cc4)c(C)c3c2=O)C1 (stereo unspecified),-16%,-9,-2%[46.1 µM],-6%,18µM*,3%[46.1 µM]
SMILES,VACV Venus inh,HCMV antiviral,Lassa entry inh,Vaccinia mCherry,FMDV antiviral,Marburg entry inh
Cc1cc(C)nc(NNS(=O)(=O)c2ccc(Cl)cc2)n1,-8%,-61*,11%,-13%,2%,u
COc1cccc(C(=O)C2CCCN(C/C=C/c3ccccc3OC)C2)c1 (stereo unspecified),-18%,-7,-21%[46.1 µM],-26%,-5%,u
Cc1nc2ccccc2n1CCc1nc2c3ccccc3nc(SCC(=O)NCc3ccco3)n2n1,x,-62*,u,x,u,10µM*
COc1cc(/C=C/C(=O)c2cccc([N+](=O)[O-])c2)cc(OC)c1OC,-21%,-24,u,i,28µM*,u
CN(C)CCO[C@@H](c1ccc(Cl)cc1)c1ccccn1,x,7,x,x,-9%,x
CCn1cc(C(=O)N2CCN(c3cccc(C)c3C)CC2)c2cc(OC)c(OC)cc2c1=O,u,-20,-7%[46.1 µM],u,0%,15%[46.1 µM]
CON(C)S(=O)(=O)c1cccc(C(=O)NC2CCSc3ccccc32)c1 (stereo unspecified),-9%,-74*,u,-5%,18%,u
Cc1ccc([N+](=O)[O-])cc1,-6%,-31,x,i,0%,x
O=C(NCCCn1ccnc1)C(=O)NCc1ccc(Cl)cc1,9%,17,0%,-1%,0%,20%[46.1 µM]
CC(NC(=O)NNC(N)=S)(C(F)(F)F)C(F)(F)F,28µM*,-17,-1%,u,-7%,-12%
CC1(C)C[C@H]2C=C(C=O)[C@]3(C=O)C[C@]3(C)[C@H]2C1,u,9,3.7µM*,u,25µM*,u
CN(C)c1nc(-c2cccnc2)nc2ccccc12,x,x,x,x,-6%,x
CCCSc1cc(NCCOC(=O)CCC)c([N+](=O)[O-])c2nonc12,-13%,u,-6%,-23%,0%,-2%
c1cncc(Nc2c3ccccc3nc3ccccc23)c1,u,-86*,1%,-25%,-18%,u
CCS(=O)(=O)c1ncc(N(Cc2ccco2)Cc2sccc2C)c(C(=O)Nc2cc(C)ccc2C)n1,-13%,-18,-24%[46.1 µM],-11%,-9%,u
COc1ccc(-c2cncnc2N)cc1OC,-10%,-18,x,-26%,u,x
Cc1ccc(NC(=O)C2CCCN(S(=O)(=O)c3cccc4cccnc34)C2)cc1Cl (stereo unspecified),-24%,-7,u,-30%,u,u
Cc1cc(C(C)(C)C)oc1C(=O)N(CC(=O)NC1CCCC1)Cc1ccccc1,-5%,-24,-6%,-10%,x,-18%
CC1CCN(C(=S)Nc2ccc(SC(F)F)cc2)CC1,-15%,-37,-8%,-26%,25%,-24%
